# Source: the supplement of paper PMC12645437, “Orthogonal IMiD-Degron Pairs Induce Selective Protein Degradation in Cells” (ACS Chemical Biology, 2025)
# Whole data set: some 8,300 sequences, median “log2 fold change of degron read counts, EGFP-low vs EGFP+ sorted cells (limma voom), compound-induced degradation” near -1.1, cut for the highest 2% near 3.2. Shown is part of a subset that was picked to be rich in the highest values.
# T1: CRBN, Q96SW2
# T1 chain: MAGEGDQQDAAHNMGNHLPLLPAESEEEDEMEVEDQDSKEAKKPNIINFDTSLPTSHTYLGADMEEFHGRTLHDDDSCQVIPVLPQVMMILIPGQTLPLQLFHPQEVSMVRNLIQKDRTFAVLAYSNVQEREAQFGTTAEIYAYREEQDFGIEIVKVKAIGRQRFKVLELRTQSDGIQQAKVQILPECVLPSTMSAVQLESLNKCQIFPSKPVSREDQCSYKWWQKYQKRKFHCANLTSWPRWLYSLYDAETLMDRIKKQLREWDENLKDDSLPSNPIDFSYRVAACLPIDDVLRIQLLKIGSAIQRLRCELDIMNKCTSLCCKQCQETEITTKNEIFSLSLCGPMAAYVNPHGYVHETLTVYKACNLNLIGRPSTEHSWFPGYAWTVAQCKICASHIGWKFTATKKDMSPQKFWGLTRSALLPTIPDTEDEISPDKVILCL
# Biological target: T1, CRBN, Q96SW2
# Assay: log2 fold change of degron read counts, EGFP-low vs EGFP+ sorted cells (limma voom), compound-induced degradation; higher = more compound-induced degradation of the degron-EGFP fusion; degrons are variants of IKZF1/3 zinc finger 2; compound dose not given here
# Conditions: Jurkat, 18 h
# [1] = compound: compound 19 (5-tert-butyl-thalidomide)
# [2] = compound: compound 22 (5-morpholino-thalidomide)
# [3] = compound: compound 33 (diphenyl IMiD analogue)
# 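Also: pooled lentiviral library of zinc finger degron-EGFP fusions in mCherry-positive Jurkat cells, FACS-sorted after compound exposure, with degron abundance counted by next-generation sequencing.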
Sequence,log2 fold change of degron read counts [1],log2 fold change of degron read counts [2],log2 fold change of degron read counts [3],log2 fold change of degron read counts (compound: thalidomide)
"FFCEICGHRFTQKGNLLRHIKL [46F_47F_49E_50I_52G_53H_54R_55F_67L_, Q9UKT9]",-1.06,-1.44,-1.47,-1.72
"FDCPICGAVFTQKGNLLRHIKL [46F_47D_49P_50I_52G_53A_54V_55F_67L_, Q9UKT9]",0.604,0.176,1.99,1.81
"FFCEVCGADFTQKGNLLRHIKL [46F_47F_49E_50V_52G_53A_54D_55F_67L_, Q9UKT9]",-0.0497,0.23,-0.854,-0.804
"FHCEVCGAPFTQKGNLLRHIKL [46F_47H_49E_50V_52G_53A_54P_55F_67L_, Q9UKT9]",3.54,3.17,2.03,1.38
"FFCEVCGAPFTQKGNLLRHIKL [46F_47F_49E_50V_52G_53A_54P_55F_67L_, Q9UKT9]",4,3.18,1.98,1.73
"FSCEVCGAPFTQKGNLLRHIKL [46F_47S_49E_50V_52G_53A_54P_55F_67L_, Q9UKT9]",2.89,2.01,0.358,1.1
"FDCEVCGAPFTQKGNLLRHIKL [46F_47D_49E_50V_52G_53A_54P_55F_67L_, Q9UKT9]",0.668,-1.2,-1.15,-0.746
"FCCNVCGAPFTQKGNLLRHIKL [46F_47C_49N_50V_52G_53A_54P_55F_67L_, Q9UKT9]",1.3,0.686,-0.00676,0.263
"FTCEVCGAPFTQKGNLLRHIKL [46F_47T_49E_50V_52G_53A_54P_55F_67L_, Q9UKT9]",2.16,3.25,1.81,2.71
"FTCNVCGAPFTQKGNLLRHIKL [46F_47T_49N_50V_52G_53A_54P_55F_67L_, Q9UKT9]",0.145,1.49,0.972,1.51
"FNCEVCGAPFTQKGNLLRHIKL [46F_47N_49E_50V_52G_53A_54P_55F_67L_, Q9UKT9]",2.7,1.8,0.0261,0.847
"FICEVCGAPFTQKGNLLRHIKL [46F_47I_49E_50V_52G_53A_54P_55F_67L_, Q9UKT9]",2.03,3.48,2.78,3.17
"FACEVCGAPFTQKGNLLRHIKL [46F_47A_49E_50V_52G_53A_54P_55F_67L_, Q9UKT9]",3.19,1.62,-0.375,0.871
"FMCDVCGACFTQKGNLLRHIKL [46F_47M_49D_50V_52G_53A_54C_55F_67L_, Q9UKT9]",-1.81,-1.41,0.979,-1.1
"FICNQCGAEFTQKGNLLRHIKL [46F_47I_49N_50Q_52G_53A_54E_55F_67L_, Q9UKT9]",-3.37,-3.09,-2.19,-1.75
"FHCEICGAWFTQKGNLLRHIKL [46F_47H_49E_50I_52G_53A_54W_55F_67L_, Q9UKT9]",-0.982,-1.57,-0.784,-2.02
"FLCEVCGAPFTQKGNLLRHIKL [46F_47L_49E_50V_52G_53A_54P_55F_67L_, Q9UKT9]",2.39,2.45,2.33,2.97
"FCCEVCGAPFTQKGNLLRHIKL [46F_47C_49E_50V_52G_53A_54P_55F_67L_, Q9UKT9]",3.23,2.09,0.726,1.26
"FVCEVCGAPFTQKGNLLRHIKL [46F_47V_49E_50V_52G_53A_54P_55F_67L_, Q9UKT9]",2.23,3.61,2.24,3.07
"FRCEVCGADFTQKGNLLRHIKL [46F_47R_49E_50V_52G_53A_54D_55F_67L_, Q9UKT9]",-1.68,-1.6,1.33,0.331
"FQCEVCGAPFTQKGNLLRHIKL [46F_47Q_49E_50V_52G_53A_54P_55F_67L_, Q9UKT9]",3.05,3.49,1.41,3.53
"FYCEVCGAPFTQKGNLLRHIKL [46F_47Y_49E_50V_52G_53A_54P_55F_67L_, Q9UKT9]",3.69,3.45,2.63,1.63
"FWCEVCGAPFTQKGNLLRHIKL [46F_47W_49E_50V_52G_53A_54P_55F_67L_, Q9UKT9]",3.08,2.92,1.89,1.01
"FRCEVCGAPFTQKGNLLRHIKL [46F_47R_49E_50V_52G_53A_54P_55F_67L_, Q9UKT9]",3.45,3.6,3.39,3.62
"FGCEVCGAPFTQKGNLLRHIKL [46F_47G_49E_50V_52G_53A_54P_55F_67L_, Q9UKT9]",0.82,-0.556,-1.51,-1.08
"FQCNQCGANFTQKGNLLRHIKL [46F_47Q_49N_50Q_52G_53A_54N_55F_67L_, Q9UKT9]",-2.24,-1.57,-1.76,-0.0144
"FSCDQCGALFTQKGNLLRHIKL [46F_47S_49D_50Q_52G_53A_54L_55F_67L_, Q9UKT9]",-2.6,-3.3,-0.185,-3.02
"FNCSVCGHNFTQKGNLLRHIKL [46F_47N_49S_50V_52G_53H_54N_55F_67L_, Q9UKT9]",-2.71,-4.15,-3.1,-2.83
